# Measured values taken from PubChem BioAssay.
# Where “and” joins values, the source holds several entries; their conditions need not be identical. Identical values can stand only once. Calls of active or inactive are those of the source. Cut-off read from the data, not from the text of the source, unless noted: active = inhibition above about 80%; inactive = the rest.
# Assays:
# [1] = viability loss with induced miR-34 in A549 – imaging, A549 dox-inducible miR-34, nuclei and caspase counts, primary screen (AID 1347080;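 active = compounds whose cell count with miR-34 switched on is under 0.7 times the count with it off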); settings: A549 miR-34 inducible, Hoechst nuclei count, 48 h
# [2] = MELAS cybrid and Rieske KO viability enhancers – cell-based, MELAS cybrids, Rieske KO mouse fibroblasts, CellTiter-Glo, primary screen (AID 1508586;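 active = mean z-score across replicates of 1.96 or higher in either the MELAS or the Rieske mutant cell line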;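 note: z relative to plate mean and SD of compound and empty wells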); settings: low glucose
# [3] = galactose survival enhancers in mitochondrial complex I cybrids – cell-based, galactose medium, ATP luminescence, primary screen (AID 1645843;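 active = z-score of at least 1.8 in each of two replicates, scored against plate mean and spread of sample wells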;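 note: positive z means more ATP and so rescue of galactose-driven cybrid death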); settings: complex I mutant cybrid cells, 72 h, stronger effect = higher value
# [4] = growth inhibition, single agent or in combination, cell-based, chromothripsis tumors, cisplatin or BGB combos (AID 1671449); settings: LFS_MB_P medulloblastoma cells;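 note: cells exposed for 96 hours; 0% = vehicle DMSO and 100% = killing by high DMSO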
# [5] = growth inhibition, single agent and combos, cell-based, chromothripsis tumors, cisplatin or BGB combos (AID 1671450); settings: HDN33 neuroblastoma cells, stronger effect = higher value;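 note: cells exposed to compound for four days; 0% = vehicle DMSO and 100% = cell killing by high DMSO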
# [6] = growth inhibition, single agents and combos, ICB984, cell-based, cisplatin or BGB combos, synergistic combos for chromothripsis tumors (AID 1671451; call rule not given here;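 note: cells exposed for 96 hours before readout; 0% = vehicle DMSO and 100% = killing by high DMSO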); settings: ICB984 medulloblastoma cells, drug combinations, stronger effect = higher value
# [7] = growth inhibition, single agents and combos, LFS_MB_1R, cell-based, cisplatin or BGB combos, synergistic combos for chromothripsis tumors (AID 1671452); settings: LFS_MB_1R medulloblastoma cells, stronger effect = higher value;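 note: cells exposed for 96 hours before readout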
# [8] = growth inhibition, single agents and combos, HTB85, cell-based, BGB or cisplatin IC20 combos, synergistic combos for chromothripsis tumors (AID 1671453); settings: HTB85 osteosarcoma cells, drug combinations, stronger effect = higher value;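 note: cells exposed for 96 hours before readout; 0% = vehicle DMSO and 100% = high DMSO killing control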
# [9] = growth inhibition, single agents and combos, CRL2098, cell-based, BGB or cisplatin IC20 combos, synergistic combos for chromothripsis tumors (AID 1671454); settings: CRL2098 osteosarcoma cells, drug combinations, stronger effect = higher value;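 note: cells exposed for 96 h before readout; 0% = vehicle DMSO and 100% = killing by high DMSO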
# [10] = growth inhibition, single agents and combos, HD-MB03, cell-based, BGB or cisplatin IC20 combos, synergistic combos for chromothripsis tumors (AID 1671455; in the data active = inhibition above about 83%;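 note: 0% = vehicle DMSO and 100% = high DMSO as cytotoxic control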); settings: HD-MB03 medulloblastoma cells, stronger effect = higher value
# [11] = growth inhibition, single agents and combos, UWB1.289, cell-based, BGB or cisplatin combos, synergistic combos for chromothripsis tumors (AID 1671456); settings: UWB1.289 ovarian carcinoma cells, stronger effect = higher value;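 note: cells exposed to compound for four days; 0% = vehicle DMSO and 100% = killing by high DMSO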
# [12] = growth inhibition, single agents and combos, LFS_MB_2R, cell-based, cisplatin combos, synergistic combos for chromothripsis tumors (AID 1671457); settings: LFS_MB_2R medulloblastoma cells, stronger effect = higher value;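 note: cells exposed to compound for four days before readout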
# [13] = growth inhibition, MDA-MB-436, cell-based, BGB or cisplatin combos, synergistic combos for chromothripsis tumors (AID 1671458; call rule not given here;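 note: cells exposed for 96 hours; 0% = vehicle DMSO and 100% = killing by high DMSO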); settings: MDA-MB-436 breast carcinoma growth inhibition, drug combinations, stronger effect = higher value
# [14] = UWB1.289_BRCA1 ovarian cancer growth, cell-based, BGB or cisplatin combinations (AID 1671459); settings: UWB1.289 BRCA1 ovarian carcinoma, drug combinations, stronger effect = higher value
# [15] = drug combination toxicity in non-malignant astrocytes – cell-based, BGB or cisplatin IC20 combos, cytotoxicity control for chromothriptic childhood tumor combination screen (AID 1671460); settings: Human astrocytes, viability inhibition, drug combinations, at 0.5 µM, stronger effect = higher value;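 note: cells exposed to compounds for 96 hours before viability readout; 0% = vehicle and 100% = killing control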
# [16] = BT084 cell growth, single and combined drugs, ICGC_MB145, cisplatin and BGB IC40 combos (AID 1671461); settings: BT084 medulloblastoma cells, drug combinations, stronger effect = higher value;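 note: cells exposed to drugs for 96 hours; 0% = vehicle DMSO and 100% = high DMSO full killing control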
# [17] = RCMB18 cell growth, single agent and combined, cisplatin and BGB IC40 combos (AID 1671462); settings: RCMB18 medulloblastoma cells, stronger effect = higher value;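 note: cells exposed to compound for four days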
# [18] = CRL1545 cell growth, single agent and combined, cisplatin and BGB IC20 combos (AID 1671464); settings: CRL1545 osteosarcoma cells, stronger effect = higher value;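 note: cells exposed to compound for 96 hours before readout; 0% = vehicle DMSO and 100% = high DMSO killing control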
# [19] = measured here: combination with BGB IC40, at 0.05 µM
# [20] = measured here: with BGB IC20 combination, at 0.5 µM
# [21] = measured here: with cisplatin IC20 combination, at 0.5 µM
# [22] = measured here: combination with cisplatin, at 0.5 µM
# [23] = measured here: combination with cisplatin, at 5 µM
structure (smiles),measurement,setting,value
O=c1[nH]cnc2c1ncn2C1CCC(CO)O1 (stereo not given),fold change,"[1]; stronger effect = lower value, cell number ratio, induced over uninduced",0.874 (inactive) and 0.873 (inactive)
same,fold change,[1]; measured here: relative caspase fold change +Dox/-Dox,1.69 and 1.3
same,cell count,"[1]; measured here: total cells with miR-34 induction, stronger effect = lower value",9660 and 7790
same,cell count,[1]; measured here: total cells without miR-34 induction,11100 and 8920
same,z-score,"[2]; MELAS cybrid survival, CellTiter-Glo 48 h, stronger effect = higher value",-0.36 (inactive)
same,z-score,"[2]; Rieske KO mouse fibroblast survival, CellTiter-Glo 72 h",0.371
same,z-score,[3],0.465 (inactive)
same,inhibition,"[4]; at 0.5 µM, stronger effect = higher value",-32.9% (inactive)
same,inhibition,"[4]; measured here: combination with BGB IC20, at 0.005 µM",-16.1%
same,inhibition,"[4]; measured here: combination with BGB IC40, at 0.005 µM",-29.5%
same,inhibition,[4]; [19],-24.5%
same,inhibition,"[4]; measured here: combination with cisplatin, at 0.5 µM, stronger effect = higher value",-38.2%
same,inhibition,"[4]; measured here: combination with cisplatin, at 5 µM, stronger effect = higher value",-16.6%
same,inhibition,"[5]; BGB combo, at 5 µM",-15.1%
same,inhibition,[5]; at 0.5 µM,-10.3% (inactive)
same,inhibition,"[5]; cisplatin combo, at 5 µM",0.055%
same,inhibition,[5]; [20],-9.52%
same,inhibition,[5]; [21],-5.77%
same,inhibition,"[5]; single agent, at 5 µM",-6.37%
same,inhibition,"[6]; BGB IC20 combo, at 0.005 µM",3.8%
same,inhibition,"[6]; BGB IC40 combo, at 0.005 µM",-17.3%
same,inhibition,"[6]; BGB IC40 combo, at 0.05 µM",-42.9%
same,inhibition,[6]; at 0.5 µM,-12.4% (inactive)
same,inhibition,"[6]; cisplatin combo, at 0.05 µM",-46.9%
same,inhibition,"[6]; cisplatin combo, at 0.5 µM",-0.57%
same,inhibition,"[6]; cisplatin combo, at 5 µM",-45.9%
same,inhibition,"[6]; measured here: 5 uM single agent, at 5 µM",-17.3%
same,inhibition,[7]; at 0.5 µM,-24.1% (inactive)
same,inhibition,[7]; [19],-1.26%
same,inhibition,[7]; [22],-27.1%
same,inhibition,[7]; [23],-51.2%
same,inhibition,[8]; at 0.5 µM,0.13% (inactive)
same,inhibition,"[8]; measured here: with BGB IC20, at 0.5 µM",-29.8%
same,inhibition,"[8]; measured here: with BGB IC20, at 5 µM",-39.1%
same,inhibition,"[8]; measured here: with cisplatin IC20, at 0.5 µM",5.05%
same,inhibition,"[8]; measured here: with cisplatin IC20, at 5 µM",-50%
same,inhibition,"[8]; single agent, at 5 µM",-11.3%
same,inhibition,[9]; at 0.5 µM,-44.8% (inactive)
same,inhibition,"[9]; measured here: combination with BGB at IC20, at 0.5 µM",-57.1%
same,inhibition,"[9]; measured here: combination with cisplatin at IC20, at 0.5 µM",-26.9%
same,inhibition,[10]; at 0.5 µM,-5.57% (inactive)
same,inhibition,"[10]; measured here: combo with BGB at IC20, at 0.5 µM",0.583%
same,inhibition,"[10]; measured here: combo with cisplatin at IC20, at 0.5 µM",-5.27%
same,inhibition,[11]; at 0.5 µM,-1.68% (inactive)
same,inhibition,"[11]; measured here: inhibition with BGB combination, at 0.05 µM",-32%
same,inhibition,"[11]; measured here: inhibition with cisplatin combination, at 0.05 µM",-6.01%
same,inhibition,[12]; at 0.5 µM,-19.9% (inactive)
same,inhibition,[12]; [22],-27.6%
same,inhibition,[12]; [23],-58%
same,inhibition,[13]; at 0.5 µM,-28.3% (inactive)
same,inhibition,"[13]; measured here: BGB combination, at 0.5 µM",-25.6%
same,inhibition,"[13]; measured here: BGB combination, at 5 µM",-24.3%
same,inhibition,"[13]; measured here: cisplatin combination, at 0.5 µM",-38.2%
same,inhibition,"[13]; measured here: cisplatin combination, at 5 µM",-39%
same,inhibition,"[14]; BGB combination, concentration series, at 5 µM",-6.99%
same,inhibition,[14]; at 0.5 µM,-4.59% (inactive)
same,inhibition,"[14]; cisplatin combination, concentration series, at 5 µM",5.72%
same,inhibition,[15],4.8% (inactive)
same,inhibition,[15]; measured here: combo with BGB IC20,-5.94%
same,inhibition,[15]; measured here: combo with cisplatin IC20,2.75%
same,inhibition,[16]; at 0.5 µM,-19.3% (inactive)
same,inhibition,"[16]; cisplatin combination, at 0.5 µM",2.66%
same,inhibition,"[16]; cisplatin combination, at 5 µM",7.38%
same,inhibition,"[16]; measured here: BGB IC40 combination 0.05 uM, at 0.05 µM",1%
same,inhibition,"[16]; single agent, at 5 µM",-10.4%
same,inhibition,[17]; at 0.5 µM,-28.1% (inactive)
same,inhibition,"[17]; cisplatin combo, at 5 µM",-8.55%
same,inhibition,"[17]; measured here: BGB IC40 combination, at 0.05 µM",12.3%
same,inhibition,[17]; [22],-23.6%
same,inhibition,"[17]; single agent, at 5 µM",-21%
same,inhibition,[18]; at 0.5 µM,-13.6% (inactive)
same,inhibition,[18]; [20],0.279%
same,inhibition,[18]; [21],-23.2%
same,inhibition,"[18]; single agent, at 0.05 µM",-52.8%
same,inhibition,"[18]; single agent, at 5 µM",-4.43%
